Among the data in PubChem BioAssay AID772 (SRMLSC, 2007) are growth inhibition and condensed nuclei values, retold here.

This assay is described as follows: HT29 colon tumor cell growth inhibition, primary screen, imaging, high content imaging, 72 h, CellTiter-Glo (AID 772).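 On condensed nuclei: condensed means nuclear area below control median minus 1.5 SD.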 Conditions: HCS imaging cell count, at 10 µM, stronger effect = higher value; for condensed nuclei: measured here: percent cells with condensed nuclei. (Cellular ATP, detected with luciferase, serves as a proxy for viable cell number.)
The mark [1] stands for this setting: measured here: ATP CellTiter-Glo viability.

Screen size: about 3,300 compounds; about 20 (0.6%) were called active.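 How the source made its calls: active means growth inhibition above 90%, meaning viable cell count cut by more than 90% versus vehicle controls; inactive means growth inhibition below 90%.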 This excerpt belongs to a sample that is enriched for actives.

As to `Cc1cccn2c(=O)c3cc(C#N)c(=N)n(Cc4ccncc4)c3nc12`, the growth inhibition was 10.6% (inactive) and the condensed nuclei amounted to 5.14%. For the same compound, the growth inhibition under setting [1] was -4.36%.

Consider `Cc1nc2sccn2c(=O)c1CCN1CCC(=C(c2ccccc2)c2ccc(F)cc2)CC1`, for which the growth inhibition is 29.7% (inactive) and the condensed nuclei turned out to be 5.93%. Moreover, the growth inhibition under setting [1] worked out at 6.78%.

`Cc1cc(COc2ccccc2OCCN2CCN(C)CC2)no1`: the growth inhibition was 4.14% (inactive) and the condensed nuclei is 1.56%. Besides, the growth inhibition under setting [1] is 10.2%.

On to `Cn1c(OCc2ccco2)nc2c1c(=O)n(Cc1ccc(Cl)c(Cl)c1)c(=O)n2C`, for which the growth inhibition was -4.69% (inactive) and the condensed nuclei stood at 6.05%. The growth inhibition under setting [1] is -10%.

On to `CC1(c2ccco2)NC(=O)NC1=O` (stereo unspecified), for which the growth inhibition is 16.9% (inactive) and the condensed nuclei came out at 12.6%. In addition, the growth inhibition under setting [1] is 7.41%.

In the case of `CCCCc1c(C)c2ccc(OCC(C)=O)cc2oc1=O`, the growth inhibition is -30.8% (inactive) and the condensed nuclei is 2.85%. Further, the growth inhibition under setting [1] amounted to -58.8%.

With `CCCSc1nc(C)c(CC(=O)O)c(=O)[nH]1`, the growth inhibition was -32.6% (inactive) and the condensed nuclei came out at 3.23%. In addition, the growth inhibition under setting [1] is -21%.

For the compound `COC(=O)c1ccccc1NC(=O)CSc1nnc(-c2ccncc2)o1`, the growth inhibition is 11.7% (inactive) and the condensed nuclei was determined as 4.89%. In addition, under setting [1], the growth inhibition is -27.3%.

As to `Cc1ccc(SCc2nnc(N)s2)cc1`, the growth inhibition is -4.01% (inactive) and the condensed nuclei is 15.1%. In addition, the growth inhibition under setting [1] is 13.4%.

For `Cc1ccc(C2/C(=C(/O)c3cnn(-c4ccccc4)c3C)C(=O)C(=O)N2CCN2CCOCC2)o1` (stereo unspecified), the growth inhibition is -41.7% (inactive) and the condensed nuclei was 5.65%. The growth inhibition under setting [1] is -16.4%.

`N#Cc1c(N)nc(SCc2ccccn2)c(C#N)c1-c1cccs1`: the growth inhibition was 63.2% (inactive) and the condensed nuclei was 5.56%. Besides, under setting [1], the growth inhibition was 42.6%.

As to `Cn1c(SCC(=O)NCc2ccccc2)nc2ccccc21`, the growth inhibition was 59.6% (inactive) and the condensed nuclei was determined as 4.29%. Further, the growth inhibition under setting [1] was 2.57%.

Turning to `O=C(O)c1cc2sccc2s1`, the growth inhibition is 33% (inactive) and the condensed nuclei was 8.44%. Besides, the growth inhibition under setting [1] was -8.08%.

Consider `COCCCNc1nc(-c2ccncc2)nc2ccccc12`, for which the growth inhibition is 89.9% (inactive) and the condensed nuclei came out at 44.1%. For the same compound, under setting [1], the growth inhibition worked out at 86.6%.

Take `Cn1c(Cl)nc2c1c(=O)n(Cc1cccc(Br)c1)c(=O)n2C`: the growth inhibition is 58.3% (inactive) and the condensed nuclei is 20.4%. Besides, under setting [1], the growth inhibition was 38%.

For `Cc1nn2c(-c3ccc(Cl)cc3)nnc2s1`, the growth inhibition was 0.82% (inactive) and the condensed nuclei was 2%. Further, the growth inhibition under setting [1] was -46.2%.

Consider `c1ccc(Cc2nnc3n2CCCCC3)cc1`, for which the growth inhibition was -43.5% (inactive) and the condensed nuclei turned out to be 1.7%. Further, the growth inhibition under setting [1] is -46.4%.

Turning to `COc1ccc2[nH]c3c(N4CCN(Cc5ccc6c(c5)OCO6)CC4)ncnc3c2c1`, the growth inhibition is 20.7% (inactive) and the condensed nuclei came out at 1.08%. Also, the growth inhibition under setting [1] was 21%.

For `N#CC1=C(C=Nc2ccccc2O)CCC1`, the growth inhibition is 2.22% (inactive) and the condensed nuclei worked out at 1.93%. Moreover, the growth inhibition under setting [1] is -3.16%.

Turning to `Oc1ccccc1-c1nc(NCCN2CCOCC2)c2ccccc2n1`, the growth inhibition is 30.6% (inactive) and the condensed nuclei was determined as 18.9%. The growth inhibition under setting [1] is 94%.

Turning to `O=C(c1ccc2c3c(cccc13)C(=O)N(O)C2=O)N1CCCCC1`, the growth inhibition is 63.6% (inactive) and the condensed nuclei came out at 16.2%. The growth inhibition under setting [1] is 65.6%.

As for `COn1c(SC2CCCCC2)nc2ccccc2c1=O`, the growth inhibition was 52.3% (inactive) and the condensed nuclei stood at 12.3%. Moreover, under setting [1], the growth inhibition was determined as 29.2%.

In the case of `O=C(O)c1nsc(Cl)c1Cl`, the growth inhibition is -41.6% (inactive) and the condensed nuclei was 1.81%. Moreover, the growth inhibition under setting [1] is -55.8%.

In the case of `COc1cc2nc(N3CCN(C(=O)C4CCCO4)CC3)nc(N)c2cc1OC` (stereo unspecified), the growth inhibition was -61.2% (inactive) and the condensed nuclei was found to be 2.06%. For the same compound, under setting [1], the growth inhibition is -20.9%.

Regarding `Cc1cc(=O)[nH]c(SCC(=O)c2ccccc2)c1C#N`, the growth inhibition was 27.9% (inactive) and the condensed nuclei amounted to 2.93%. Further, the growth inhibition under setting [1] is -16.6%.

As for `CN(C)CC(O)COc1ccc(C(C)(C)c2ccc(OCC(O)CN(C)C)cc2)cc1` (stereo unspecified), the growth inhibition was 61.9% (inactive) and the condensed nuclei was determined as 18.1%. Also, the growth inhibition under setting [1] is 98.3%.

Take `Fc1ccc(C2C3=C(Nc4ncnn42)c2ccccc2OC3c2ccncc2)cc1` (stereo unspecified): the growth inhibition is 61.8% (inactive) and the condensed nuclei is 17.7%. Besides, the growth inhibition under setting [1] is 20.5%.

On to `Cc1ccc(-n2c(=O)c3c4c(sc3n3c(C)nnc23)COC(C(C)C)C4)cc1` (stereo unspecified), for which the growth inhibition is -38% (inactive) and the condensed nuclei came out at 4.02%. Also, the growth inhibition under setting [1] was -56.1%.

Turning to `COc1ccc2[nH]c(C)c(C(=O)CN3CCN(C(=O)c4ccco4)CC3)c2c1`, the growth inhibition was -20.9% (inactive) and the condensed nuclei is 3.46%. Moreover, the growth inhibition under setting [1] stood at -49.5%.

On to `COc1cc2c(C(=O)N3CCN(c4ccccc4)CC3)c(C)oc2cc1Br`, for which the growth inhibition was -0.57% (inactive) and the condensed nuclei was 5.92%. The growth inhibition under setting [1] was -11.3%.

As for `Cc1cc2c(c(=O)n1CC1CCCO1)C(c1ccc3c(c1)OCO3)C(C#N)=C(N)O2` (stereo unspecified), the growth inhibition was -29.9% (inactive) and the condensed nuclei was determined as 2.84%. For the same compound, under setting [1], the growth inhibition was -39%.

As to `N#Cc1nc(-c2cccs2)oc1NCc1ccc2c(c1)OCO2`, the growth inhibition is 48% (inactive) and the condensed nuclei worked out at 3.78%. In addition, the growth inhibition under setting [1] turned out to be 8.08%.

Take `COC(=O)C1=C(C)N=C2SC(C)C(=O)N2C1c1ccc(C(=O)OC)cc1` (stereo unspecified): the growth inhibition is -44.2% (inactive) and the condensed nuclei was found to be 6.05%. Further, under setting [1], the growth inhibition was -32%.

With `CCCCCC1CC(CC#CCN2CCOCC2)C(=O)O1` (stereo unspecified), the growth inhibition is -6.01% (inactive) and the condensed nuclei came to 3.8%. Further, under setting [1], the growth inhibition was -22.1%.

For the compound `Fc1ccccc1-c1nc(NCCCN2CCOCC2)c2ccccc2n1`, the growth inhibition is 92.5% (active) and the condensed nuclei stood at 14.3%. Besides, under setting [1], the growth inhibition is 79%.

For the compound `CN1CCCN=C1COC(=O)C(O)(c1ccccc1)C1CCCCC1` (stereo unspecified), the growth inhibition is -62.6% (inactive) and the condensed nuclei stood at 2.98%. For the same compound, the growth inhibition under setting [1] turned out to be -21.5%.

Consider `CC1(C)Cc2c(sc3nc(SCC#N)n(C4CCCCC4)c(=O)c23)CO1`, for which the growth inhibition is 25.6% (inactive) and the condensed nuclei came to 3.8%. Further, under setting [1], the growth inhibition amounted to 23.5%.
